The values that follow come from PubChem BioAssay AID2025 (NMMLSC, 2009).

The campaign covered roughly 330,000 compounds. About 980 (0.3%) were called active.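 The calls were made as follows: active = percent response vs DMSO below 50%; inconclusive = fewer than 70 events counted for the yeast strain; inactive = the rest.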 What follows is part of a selection rich in actives, with near analogues and random picks from the rest.

The nature of the test: RPL19A-GFP expression modulators in yeast, primary screen, cell-based, S. cerevisiae, multiplex flow cytometry, MLPCN (AID 2025).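 Also: median channel GFP fluorescence of the barcoded RPL19A-GFP strain; ratio of sample median GFP to plate DMSO average so 100% = DMSO; lower means less RPL19A-GFP as with rapamycin TOR inhibition.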 The following applies: S. cerevisiae RPL19A-GFP strain, 3 h, at 10 µM, hits give low values.
`O=C(NCc1ccccc1Cl)C1CCN(S(=O)(=O)c2cccc3nonc23)CC1`: the percent response vs DMSO was 49% [may fluoresce violet] (active). Next, `COc1ccc(-c2nnn(Cc3nc(N)nc(N4CCCCC4)n3)n2)cc1`: 98.7% (inactive). Under `COc1ccccc1OCCNCC(O)COc1cccc2[nH]c3ccccc3c12` (stereo not given) stands 103% (inactive).

With `CCOC(=O)C1CCN(C(=O)CN2C(=O)c3cccnc3Oc3ccc(C)cc32)CC1`, the percent response vs DMSO was 97.7% (inactive). Regarding `Cc1c2cnn(CC(=O)NCc3ccccn3)c(=O)c2c(C)n1Cc1ccc(Cl)cc1`, the percent response vs DMSO is 28.5% [may fluoresce violet] (active). Under `CC(CN1CCOCC1)OC(=O)c1ccc(C(C)(C)C)cc1` (stereo not given) stands 105% (inactive); under `CCC(c1nnnn1Cc1ccco1)N(CCc1ccccc1)Cc1cc2cccc(C)c2[nH]c1=O` (stereo not given), 100% (inactive); under `Nc1nc(SCc2cccc(Br)c2)n[nH]1`, 99.2% (inactive). Next, `O=C(COc1ccccc1)Nc1cc2c3c(c1)CC(=O)N3CCC2`: 101% (inactive); `Oc1ccc2ccc3cccc[n+]3c2c1`: 100% (inactive); `Cc1c(NC(=O)c2c([N+](=O)[O-])cnn2C)c(=O)n(-c2ccccc2)n1C`: 41.5% [may fluoresce violet] (active). Next, `Cc1ccc(NC(=O)CCOc2ccccc2)cc1S(=O)(=O)Nc1ccccc1Cl`: 102% (inactive); `Cc1ccc(-c2csc(NC(=O)Cn3[nH]c(=O)c4ccccc4c3=O)n2)cc1`: 103% (inactive). Take `CN(C)C(=O)c1cc(Br)ccc1Cl`: the percent response vs DMSO is 95.1% (inactive).

`Cc1nc2c(ncn2-c2ccccc2)c(=O)n1NC(=O)CN1CCCC1`: the percent response vs DMSO is 27.7% [may fluoresce violet] (active). Turning to `O=C(CN1CCN(S(=O)(=O)c2ccc(Br)cc2)CC1)Nc1ccccc1C(=O)c1ccccc1`, the percent response vs DMSO was 100% (inactive).

Consider `O=C(CCc1ccc(S(=O)(=O)N2CCOCC2)cc1)NN=C1CCCCCCC1`, for which the percent response vs DMSO was 101% (inactive). On to `Cc1nccn1CC(=O)N/N=C/c1ccc(O)c(O)c1`, for which the percent response vs DMSO is 103% (inactive). Next, `CCCc1noc2c1/C(=N\O)CCC2`: 98.8% (inactive); `O=C(O)c1cc(S(=O)(=O)NC2CCCc3ccccc32)ccc1O` (stereo not given): 34.1% [may fluoresce violet] (active). Next, `CCOc1cc(N2CCOCC2)c(OCC)cc1NC(=O)COc1cccc(Cl)c1`: 101% (inactive); `CCC(Oc1ccccc1)C(=O)NCc1cccnc1` (stereo not given): 100% (inactive). Turning to `O=C(C1CCCO1)N(c1ccc(F)cc1)C1C=CS(=O)(=O)C1` (stereo not given), the percent response vs DMSO was 97.9% (inactive). As for `Cn1ccsc1=NC(=O)c1cc(S(=O)(=O)N2CCOCC2)ccc1Cl`, the percent response vs DMSO is 101% (inactive). Take `CC(=O)C12CC(C)=C(C)CC1CC1C3CCC4=CC(=O)CCC4(C)C3CCC12C` (stereo not given): the percent response vs DMSO was 99.3% (inactive). Next, `CC(=O)O[C@]1(C(C)=O)CC[C@H]2[C@@H]3C=C(C)C4=CC(=O)CC[C@]4(C)[C@H]3CC[C@@]21C`: 33% [may fluoresce violet] (active); `COc1ccccc1NC(=S)N1CCN(c2ccc(F)cc2)CC1`: 106% (inactive). Next, `CCCC(=O)N(CCc1ccccc1)Cc1nc2ccccc2c(=O)[nH]1`: 90.4% (inactive). Next, `COc1cc(NC(=O)c2ccc(-c3csc(C)n3)cc2)c(OC)cc1Cl`: 102% (inactive). Take `Cc1cc(NC(=O)CSc2nccn2-c2ccc([N+](=O)[O-])cc2)no1`: the percent response vs DMSO was 98.9% (inactive).

For the compound `O=C1CN(C(=O)COC(=O)c2cnc(Cl)c(Cl)c2)c2ccccc2N1`, the percent response vs DMSO is 18.6% [may fluoresce violet] (active). Turning to `O=C(c1cc2ccccc2o1)N1CCN(c2cccc(C(F)(F)F)c2)CC1`, the percent response vs DMSO is 98.3% (inactive). Next, `Cc1ccc(Cn2c(C)c3cnn(CC(=O)NCc4ccccn4)c(=O)c3c2C)cc1`: 99.3% (inactive); `CNC[C@H](CC1CCCCC1)NC[C@H](NCCC1CCCC1)[C@H](C)O`: 93.9% (inactive). Under `CC1(c2ccc3ccccc3c2)NC(=O)NC1=O` (stereo not given) stands 105% (inactive); under `O=C(O)CSc1nccc2ccccc12`, 102% (inactive); under `Cc1ccc(SCc2cc(=O)[nH]c(N3CCCCC3)n2)cc1`, 97.5% (inactive). In the case of `CCOc1ccc(Br)cc1S(=O)(=O)Nc1ccc(C(=O)OC(C)C(=O)N(C)c2ccccc2)cc1` (stereo not given), the percent response vs DMSO was 99.2% (inactive). Under `C=C1CCN([C@@H](Cc2ccccc2)C(=O)N2CCOCC2)S(=O)(=O)c2ccccc21` stands 102% (inactive); under `Cc1noc(C)c1-c1ccc2ncnc(NC(C)c3ccco3)c2c1` (stereo not given), 99.4% (inactive). Next, `CSc1nc2nc3c(c(=O)n2[nH]1)CCC3`: 89.8% (inactive); `Cc1ccc(OCC(=O)Nc2ccc(N3CCN(C(=O)c4ccco4)CC3)cc2)c(C)c1`: 41.5% [may fluoresce violet] (active); `COc1ccc(-c2cn3cccnc3n2)cc1`: 98.9% (inactive). Under `CCC(c1nnnn1Cc1ccco1)N(Cc1cc2cc(OC)ccc2[nH]c1=O)C1CCCCC1` (stereo not given) stands 39.1% [may fluoresce violet] (active).

Turning to `Cc1cccc(C(=O)NC(=S)N(C)C2CCCCC2)c1`, the percent response vs DMSO was 96.9% (inactive). Consider `CCc1ccccc1S(=O)(=O)Cc1ccc(C(=O)NCCc2ccccc2)o1`, for which the percent response vs DMSO was 96.8% (inactive). `Cc1ccc(C(=O)Nc2c(C#N)c(C)c(C)n2Cc2ccccc2)cc1`: the percent response vs DMSO was 43.3% [may fluoresce violet] (active). On to `CN(CC(=O)Nc1ccccc1Cl)C(=O)c1ccccc1SCC(=O)N1CCCC1`, for which the percent response vs DMSO is 94.7% (inactive). Under `O=C(COc1cc2oc(=O)c3c(c2cc1Cl)CCC3)NCCCN1CCOCC1` stands 112% (inactive); under `O=C1COc2ccc(S(=O)(=O)NCCc3ccc(Cl)cc3)cc2N1`, 103% (inactive); under `NC(=O)c1nsc(C(=O)N(CCCN2CCOCC2)C(C(=O)NC2CCCCC2)c2ccc(Cl)cc2)c1N` (stereo not given), 38% [may fluoresce violet] (active). With `O=C(C[C@H]1C/C=C\C[C@@H](NC(=O)OCC2c3ccccc3-c3ccccc32)C(=O)O[C@@H](c2ccccc2)CNC1=O)N[C@H](CO)Cc1ccccc1`, the percent response vs DMSO was 101% (inactive). Next, `O=C(c1cccc(Cl)c1)N1CCN(Cc2ccccc2)CC1`: 103% (inactive). Next, `COc1ccccc1CN1CCN(Cc2cc(OC)c(OC)cc2OC)CC1`: 106% (inactive).

Take `Nn1c(SCC(=O)Nc2nccs2)nncc1=O`: the percent response vs DMSO was 95.5% (inactive).
